RN4220 kill = S. aureus RN4220 growth inhibition. OD600, 16 h. inhibition, % (test concentration not listed). actives 0.33% (n = 330,000). AID 1259311; in the data active = inhibition above about 85%;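 note: plate controls were untreated cells for no effect and reference antibiotic for full effect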
PrPC surface inh = cell surface PrPC inhibition, primary TR-FRET screen | TR-FRET read-out | P04156 | inhibition, % at 13.8 µM | actives 0.43% (n = 370,000); in the data active = inhibition above about 24%; note: 0% = median of the test wells and 100% = reference compound wells
ugtP null kill = kills S. aureus RN4220 lacking UgtP | S. aureus RN4220 ugtP deletion, OD600 growth, 16 h | growth inhibition, % (no concentration beside the values) | actives 0.54% (n = 330,000) | AID 1259309; in the data active = growth inhibition above about 68%;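 note: plate controls were untreated wells for no effect and antibiotic for full effect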
PfHsp40 rescue = rescue of PfHsp40-mediated yeast toxicity | S. cerevisiae expressing PfHsp40, growth rescue, ATP luminescence | growth rescue, % at 12.5 µM | actives 0.68% (n = 340,000) | AID 504582; in the data active = growth rescue above about 28%, passing the limit was not always enough;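 note: yeast W303a lacking pdr1 and pdr3 grown in galactose medium; growth measured after three days at 30 °C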
VHR inh abs = inhibitors of human VHR1 phosphatase (DUSP3); P51452; recombinant VHR phosphatase, pNPP absorbance; inhibition, % at 13.3 µM; actives 0.52% (n = 290,000); AID 1654; in the data active = inhibition above about 50%
Target sequence (P51452 whole entry, looked up): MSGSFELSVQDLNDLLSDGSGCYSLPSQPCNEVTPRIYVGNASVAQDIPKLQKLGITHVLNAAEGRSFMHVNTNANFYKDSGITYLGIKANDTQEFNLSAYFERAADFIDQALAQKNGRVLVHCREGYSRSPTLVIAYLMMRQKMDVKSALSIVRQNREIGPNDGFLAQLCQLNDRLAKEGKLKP
PrPC TRFRET cf = confirmation of inhibitors of cell surface human prion protein. inhibition, % at 13.8 µM. actives 65% (n = 1,500). cell surface PrPC level, TR-FRET. shares compounds with PrPC surface inh. AID 743200; in the data active = inhibition above about 25%
LD9 tox = LD9 cell cytotoxicity, PrPc inhibitor counter-screen. actives 29% (n = 1,500). LD9 cells cytotoxicity, luminescence viability. shares compounds with PrPC surface inh. AID 743201. inhibition, % at 13.8 µM; in the data active = inhibition above about 9.5%
An asterisk follows results filed as active; x = no result shown. Only some compounds are listed: those with a hit (about 1.8% of all), similar ones and a draw of the others.

SMILES	RN4220 kill	PrPC surface inh	ugtP null kill	PfHsp40 rescue	VHR inh abs	PrPC TRFRET cf	LD9 tox
CC(=O)NC(c1ccc2ccccc2c1)c1ccc2cccnc2c1O (stereo not given)	x	38*	x	85*	6	25*	31*
O=C(c1ccccc1)c1c[nH]c(C(=O)NNc2ccccc2)c1	-2	27*	-4	1	18	24	7
c1ccc(Cn2nnnc2C(c2cccs2)N2CCCCCC2)cc1 (stereo not given)	9	28*	2	1	27	22	1
COC(=O)[C@@]12CCCCN1C(c1ccc(-c3ccccc3)c(OC)c1)C1C(=O)N(C)C(=O)C12 (stereo not given in full)	8	x	10	x	x	x	x
CC1CN(C(C)CO)C(=O)c2cc(NC(=O)Nc3ccc(C(F)(F)F)cc3)ccc2OC1CN(C)S(C)(=O)=O (stereo not given)	1	x	-3	x	x	x	x
Cc1ccc(-n2c(C)cc(C(=O)CSc3nncs3)c2C)cc1	5	39*	-15	-2	3	34*	2
O=C(O)c1ccc(-[n+]2c(-c3ccccc3)cc(-c3ccccc3)cc2-c2ccccc2)cc1	-1	-4	-3	-2	x	x	x
Cc1nc2ccc(Br)cc2c(-c2ccccc2)c1C(=O)O	x	62*	x	0	7	82*	1
CNC(=O)c1[nH]cnc1C(=O)NC(CCCCNC(=O)OC(C)(C)C)C(=O)OC(C)(C)C (stereo not given)	10	x	7	x	x	x	x
CC(=O)c1ccc(NC(=O)CO/N=C(\C)c2cccs2)cc1	x	4	x	0	-4	x	x
COc1ccc(C=NNC(=O)CON=C(C)c2cccs2)cc1	1	x	10	x	x	x	x
N#CC1=C2SCN(Cc3ccccc3)CN2C(=O)CC1c1cccs1 (stereo not given)	-10	27*	-9	0	0	56*	-3
CCc1c(C(=O)O)[nH]c2ccc(Br)cc12	-2	76*	62	0	27	88*	1
N#CC(=C(O)COC(=O)CCc1ccc(S(=O)(=O)N2CCOCC2)cc1)c1nc2ccccc2[nH]1	0	x	-10	x	x	x	x
O=C1C2C(c3ccc(F)cc3)N3C(=O)N(c4cccc(Cl)c4)C(=O)[C@@]3(Cc3ccc(Cl)cc3)C2C(=O)N1C1CCCCC1 (stereo not given in full)	-1	x	2	x	x	x	x
O=C(NC1CC1)C1CCCN(C(=O)Nc2ccc(F)cc2)C1 (stereo not given)	4	31*	6	2	-5	15	0
Cc1ccc2c(c1)[nH]c1c(N3CCN(Cc4ccccc4)CC3)ncnc12	12	30*	22	4	3	22	50*
O=C(Nc1ccccc1)Nc1cc(OCC(F)(F)F)cc(OCC(F)(F)F)c1	90*	38*	94*	2	-7	28*	14*
O=C1C=CC2C3C(=O)N(c4ccccc4)C(=O)C3C1N2Cc1ccccc1 (stereo not given)	x	49*	x	-2	x	4	99*
N#CC(C#N)=C(Nc1ccc(F)cc1)SCc1cccc(Br)c1	100*	32*	96*	3	-12	38*	32*
COc1cc(NN=C(C)c2ccc(O)c(C)c2)nc(-c2ccccc2)n1	15	x	83	x	x	x	x
Cc1ncc(CO)c(/C=N/NC(=O)c2cc3c(s2)CCCC3)c1O	x	40*	x	19	5	23	15*
COc1ccc2cc(C(=O)N(C)CC(=O)Nc3ccccc3Br)ccc2c1	6	31*	8	-1	x	44*	-6
S=c1[nH]ncn1N=Cc1ccccc1	15	x	13	x	x	x	x
Cc1ccc(CN2CC(=O)N3C4c5ccccc5OCC4C(c4ccccc4)[C@]3(C)C2=O)cc1 (stereo not given in full)	-3	x	-11	x	x	x	x
CC(=O)NC(c1ccc(Cl)cc1Cl)c1ccc2cccnc2c1O (stereo not given)	x	32*	x	445*	11	35*	31*
CC(=NN=C(N)SC1CC(=O)N(c2cccc(Cl)c2)C1=O)c1cccs1 (stereo not given)	65	x	9	x	x	x	x
CCOC(=O)c1c(/N=C/N(C)C)sc(/C=N/Nc2ccccc2)c1-c1ccccc1	x	54*	x	0	-8	40*	0
